The target in experiment [1] is Androgen Receptor/SRC-1 Co-activator, AR (gene 367) (UniProt P10275). The experiment in a line: OT_AR_ARSRC1_0960: Odyssey Thera (OT) 16-hour HEK293T Protein-Complementation Assay for Androgen Receptor/SRC-1 Co-activator (AID 2283353; active = hit-call score of the fitted dose curve at least 0.9, where 1 is the maximum;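 also: actives raise the signal above DMSO so potency reflects increased AR and SRC-1 complex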). An outline of the steps:
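Endpoint is gain-of-signal N/C fluorescence ratio in the 488 nm channel versus DMSO, from at least 400 cells per image, measured 16 h post-dosing. Cells: HEK293T stably carrying split-Venus AR/SRC-1 complementation constructs.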

For experiment [2] the target is unchanged. The experiment in a line: OT_AR_ARSRC1_0480: Odyssey Thera (OT) 8-hour HEK293T Protein-Complementation Assay for Androgen Receptor/SRC-1 Co-activator (AID 2283354; active = hit-call score of the fitted dose curve at least 0.9, where 1 is the maximum;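 also: hits raise the complementation signal above DMSO so AC50 marks enhancers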). An outline of the steps:
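After 8 h dosing, stably expressing HEK293T cells with split-Venus AR/SRC-1 fusions were imaged (488, 635nm). The 488nm N/C ratio per image gave the endpoint, analysed in the positive direction against DMSO.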

For experiment [3], the target named is Agonist Androgen Response Element (ARE), AR (gene 367) (UniProt P10275). The experiment in a line: OT_AR_ARELUC_AG_1440: Odyssey Thera (OT) 24-hour CHO-K1 Luciferase Assay for Agonist Androgen Response Element (ARE) (AID 2283379; active = hit-call score of the fitted dose curve at least 0.9, where 1 is the maximum). The method in brief:
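Luminescence increase above DMSO, read after a 24 h compound treatment of CHO-K1 cells expressing an androgen response element luciferase reporter, gives the single primary endpoint; concentration-response fitting used the positive direction.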

The target in experiment [4] is AR (gene 367) (UniProt P10275). The experiment in a line: ACEA_AR_antagonist_80hr: ACEA Biosciences xCELLigence Real-Time Cell Analysis on Androgen Receptor Antagonism for Proliferation (AID 2283787; active = hit-call score of the fitted dose curve at least 0.9, where 1 is the maximum;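 also: 22Rv1 human prostate cancer cells with growth followed by electrical impedance; hits lower the impedance growth signal relative to DMSO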). An outline of the steps: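 Using 22Rv1 cells held in assay medium, we dosed compounds (100 uM maximum final, 1:4 serial, eight points, 0.5% DMSO at top) and recorded cell-electrode impedance; the 80 hr timepoint was analyzed against DMSO.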
AR (gene 367), sequence (P10275 whole entry, looked up): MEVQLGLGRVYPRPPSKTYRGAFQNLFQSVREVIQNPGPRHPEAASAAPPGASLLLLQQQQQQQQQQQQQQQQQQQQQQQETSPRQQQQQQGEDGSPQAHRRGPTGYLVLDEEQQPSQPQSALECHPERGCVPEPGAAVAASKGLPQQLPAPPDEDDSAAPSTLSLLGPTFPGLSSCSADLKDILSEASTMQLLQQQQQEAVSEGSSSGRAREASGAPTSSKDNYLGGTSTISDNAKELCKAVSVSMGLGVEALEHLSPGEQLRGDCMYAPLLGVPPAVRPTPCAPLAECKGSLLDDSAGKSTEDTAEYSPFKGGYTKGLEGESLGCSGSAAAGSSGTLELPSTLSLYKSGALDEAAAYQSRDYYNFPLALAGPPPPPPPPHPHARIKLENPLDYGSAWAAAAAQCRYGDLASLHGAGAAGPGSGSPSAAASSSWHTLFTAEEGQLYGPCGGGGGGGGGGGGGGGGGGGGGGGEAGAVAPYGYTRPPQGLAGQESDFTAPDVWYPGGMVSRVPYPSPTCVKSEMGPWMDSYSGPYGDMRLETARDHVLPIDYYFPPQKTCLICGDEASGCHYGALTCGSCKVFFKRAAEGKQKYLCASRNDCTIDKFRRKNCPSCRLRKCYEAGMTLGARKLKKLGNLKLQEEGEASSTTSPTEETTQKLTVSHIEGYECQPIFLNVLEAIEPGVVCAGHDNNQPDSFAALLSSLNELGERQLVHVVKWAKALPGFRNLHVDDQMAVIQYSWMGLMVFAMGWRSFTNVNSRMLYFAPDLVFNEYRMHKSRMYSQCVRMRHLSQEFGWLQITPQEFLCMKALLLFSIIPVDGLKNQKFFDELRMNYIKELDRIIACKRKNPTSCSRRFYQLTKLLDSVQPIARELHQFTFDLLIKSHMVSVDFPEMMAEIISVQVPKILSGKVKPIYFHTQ

Experiment [5] has as its target Cytochrome P450 2C19 (Homo sapiens) (UniProt P33261). Description: NVS_ADME_hCYP2C19: NovaScreen (NVS) CYP450-related Enzyme Activity (ADME) Assay for human CYP2C19 (AID 2283113; active = hit-call score of the fitted dose curve at least 0.9, where 1 is the maximum;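 also: potency for inhibition seen as loss of fluorescent signal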). An outline of the steps:
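Cell-free assay of recombinant human CYP2C19 expressed in insect cells, with a fluorogenic substrate; fluorescence intensity read 1 hour after dosing. Loss of signal relative to acetonitrile negative control indicates inhibition. Primary screen at 10 uM in duplicate, then concentration series.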

The target of experiment [6] is bovine Estrogen Receptor (ER), ESR1 (gene 407238) (UniProt P49884). Description: NVS_NR_bER: NovaScreen (NVS) Nuclear Receptor Binding Assay for bovine Estrogen Receptor (ER) (AID 2283345; active = hit-call score of the fitted dose curve at least 0.9, where 1 is the maximum;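 also: actives lower the bound radioligand count which means they displace the ER ligand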). An outline of the steps: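 Cell-free radioligand binding with bovine uterine membrane extracts, read 18 hours after dosing by scintillation counting. Loss of signal versus DMSO baseline indicates displacement. Primary screen run in duplicate at 25 uM, actives followed in concentration series.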
bovine Estrogen Receptor (ER), ESR1 (gene 407238), sequence (P49884 whole entry, looked up): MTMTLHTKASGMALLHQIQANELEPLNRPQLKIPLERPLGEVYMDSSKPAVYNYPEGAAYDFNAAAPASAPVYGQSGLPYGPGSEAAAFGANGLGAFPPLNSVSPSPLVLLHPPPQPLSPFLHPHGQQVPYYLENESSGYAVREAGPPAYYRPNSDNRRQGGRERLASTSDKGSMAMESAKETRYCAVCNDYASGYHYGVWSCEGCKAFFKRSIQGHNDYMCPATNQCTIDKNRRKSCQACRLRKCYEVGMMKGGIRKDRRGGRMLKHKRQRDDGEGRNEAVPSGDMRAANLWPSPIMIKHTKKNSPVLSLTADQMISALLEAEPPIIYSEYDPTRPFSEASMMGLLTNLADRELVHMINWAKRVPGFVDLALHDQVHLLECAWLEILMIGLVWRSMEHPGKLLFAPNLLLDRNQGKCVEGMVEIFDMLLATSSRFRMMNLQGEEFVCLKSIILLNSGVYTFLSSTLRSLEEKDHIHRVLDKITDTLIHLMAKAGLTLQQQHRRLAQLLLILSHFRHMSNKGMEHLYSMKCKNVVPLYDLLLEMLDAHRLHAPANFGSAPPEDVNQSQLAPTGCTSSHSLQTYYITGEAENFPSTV

Experiment [7] has as its system TTR (gene 7276). Description: CCTE_GLTED_hTTR_0.125uM: CCTE's human Transthyretin (hTTR) Inhibition Assay, with 0.125uM TTR, Great Lakes Toxicology and Ecology Division (GLTED) Lab (AID 2284431).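 Also: hits lower the fluorescence signal relative to DMSO baseline.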 The method in brief:
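Cell-free displacement of the fluorescent probe ANSA from human TTR (0.125uM) after 2 h incubation with test chemical. Fluorescence read at 380 nm excitation/475 nm emission; loss of signal fitted relative to DMSO baseline.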

Experiment [8] is described as follows: CCTE_Deisenroth_5AR_NBTE_donor: CCTE's 5alpha-reductase NanoBRET Target Engagement Assay […], Deisenroth Lab (AID 2284319). The conditions noted are these: actives raise or lower the signal. An outline of the steps: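 HEK293T cells transiently expressing SRD5A2-NanoLuc, exposed 5 h to chemicals (8 points, 10 nM - 29.9 uM), with testosterone tracer for the final 2 h. Donor luminescence at 460 nm read after Nano-Glo substrate plus extracellular NanoLuc inhibitor; bidirectional fit versus DMSO.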
On the technique in general: BRET reads energy transfer from a luciferase to a nearby fluorophore.

The subject of experiment [9] is SRD5A2 (gene 6716). The experiment in a line: CCTE_Deisenroth_5AR_NBTE_ratio: CCTE's 5alpha-reductase NanoBRET Target Engagement Assay - Ratio, Deisenroth Lab (AID 2284322). The conditions noted are these: actives raise or lower the signal. An outline of the steps: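 HEK293T cells transiently expressing an SRD5A2-NanoLuc fusion (20 h post-transfection) were exposed to test chemical (10 nM - 29.9 uM, 8 points) for 3 h, then testosterone tracer for a further 2 h. Acceptor/donor BRET ratio was fitted bidirectionally against DMSO baseline.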

Experiment [10] can be described thus: CCTE_Shafer_MEA_dev_firing_rate_mean: CCTE's Neural Network Formation Assay for Mean Firing Rate, Shafer Lab (AID 2284031). An outline of the steps:
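Spike frequency (spikes/recording length, averaged over active electrodes) was recorded on days 5, 7, 9 and 12 and collapsed to AUC; rat cortical cultures received compound continuously over 12 days of network development.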

Experiment [11] can be described thus: CCTE_Shafer_MEA_dev_per_burst_spike_percent: CCTE's Neural Network Formation Assay for Percent of Spikes in a Burst, Shafer Lab (AID 2284032). An outline of the steps:
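Value is trapezoidal AUC over recordings on days 5, 7, 9 and 12 of the well-mean fraction of spikes falling in single-electrode bursts; rat cortical cultures exposed continuously from plating, treatment renewed DIV 5 and 9, fitted downward against DMSO.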

Experiment [12] can be described thus: CCTE_Shafer_MEA_dev_active_electrodes_number: CCTE's Neural Network Formation Assay for Number of Active Electrodes, Shafer Lab (AID 2284040; active = hit-call score of the fitted dose curve at least 0.9, where 1 is the maximum). An outline of the steps: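 Counts electrodes per well firing at least 5 spikes/min, recorded on days 5, 7, 9 and 12 in rat cortical cultures dosed continuously from plating (treatment refreshed DIV 5, 9). Value is the area under the curve over recordings, fitted downward relative to DMSO.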

A short description of experiment [13]: CCTE_Shafer_MEA_dev_burst_rate: CCTE's Neural Network Formation Assay for Burst Rate, Shafer Lab (AID 2284042). An outline of the steps: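 Primary rat cortical neurons on PEI-coated 48-well MEA plates (laminin added with cells at plating) (16 electrodes/well), exposed from plating to day 12, dosing renewed at DIV 5 and 9. Burst rate averaged over active electrodes, recorded DIV 5, 7, 9, 12, summarized as AUC; loss versus DMSO.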

Experiment [14] in a line: CCTE_Shafer_MEA_dev_burst_duration_mean: CCTE's Neural Network Formation Assay for Mean Burst Duration, Shafer Lab (AID 2284045). An outline of the steps: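 Network-formation assay in primary rat cortical neurons; treatment spans twelve days of development. Mean burst duration per well is integrated by trapezoidal AUC and fitted in the loss-of-signal direction against DMSO baseline.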

A short description of experiment [15]: CCTE_Shafer_MEA_dev_interburst_interval_mean: CCTE's Neural Network Formation Assay for Mean Interburst Interval, Shafer Lab (AID 2284046).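 Also: well-mean interburst interval of bursting electrodes as AUC over four recording days; curve fitted for decrease in interburst interval relative to DMSO.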 The method in brief: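 Recordings on days 5, 7, 9 and 12 give well-mean interburst interval across actively bursting electrodes, summarized as area under the curve. Cultures: rat cortical neurons, continuous exposure from day 0, compound renewed at feeds; decrease analyzed versus DMSO.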

Experiment [16] in a line: CCTE_Shafer_MEA_dev_inter_network_spike_interval_mean: CCTE's Neural Network Formation Assay for Mean Inter-network Spike Interval, Shafer Lab (AID 2284047). An outline of the steps: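 Primary rat cortical neurons on 16-electrode MEA wells, exposed from plating day 0 through DIV 12, compound renewed at DIV 5 and 9 media changes. Mean interval between network-spike peaks recorded DIV 5, 7, 9, 12; collapsed as trapezoidal AUC, fitted downward versus DMSO.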

Experiment [17] can be described thus: CCTE_Shafer_MEA_dev_network_spike_number: CCTE's Neural Network Formation Assay for Number of Network Spikes, Shafer Lab (AID 2284048).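 Also: synchronized bursts across electrodes counted on days 5 7 9 12 and integrated as AUC.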 The method in brief:
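Extracellular recordings from 16-electrode wells track network formation in rat cortical cultures under continuous treatment from plating. The endpoint is network spike number, expressed as AUC across DIV 5–12 relative to DMSO vehicle.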

Experiment [18] is described as follows: CCTE_Shafer_MEA_dev_network_spike_peak: CCTE's Neural Network Formation Assay for Mean Number of Electrodes in Network Spike, Shafer Lab (AID 2284049). An outline of the steps:
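Continuous 12-day exposure of rat cortical cultures, starting at plating, on MEA plates. Endpoint: electrodes participating in network-spike peaks, AUC across DIV 5–12, DMSO as negative control.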

Experiment [19] in a line: CCTE_Shafer_MEA_dev_spike_duration_mean: CCTE's Neural Network Formation Assay for Mean Spike Duration, Shafer Lab (AID 2284051).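 Also: mean network spike duration pooled as area under curve over DIV 5 to 12 recordings.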 The method in brief: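 Primary rat cortical neurons on 16-electrode MEA wells (PEI-coated, laminin in plating drop), exposed from plating through DIV 12 with compound renewed at DIV 5 and 9. Mean network-spike duration recorded DIV 5, 7, 9, 12; trapezoidal AUC across days, DMSO baseline.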

The nature of experiment [20]: CCTE_Shafer_MEA_dev_network_spike_duration_std: CCTE's Neural Network Formation Assay for Standard Deviation of Network Spike Duration, Shafer Lab (AID 2284052).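 Also: area under curve of spike duration SD across recording days 5 to 12; hits are decreases in network spike duration SD versus DMSO vehicle.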 The method in brief:
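Primary rat cortical neurons on PEI-coated 16-electrode MEA wells, exposed from plating day 0 through day 12 with compound renewed at DIV 5 and 9. Network spike duration SD recorded on days 5, 7, 9, 12, collapsed as trapezoidal AUC; loss-of-signal fit versus DMSO.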

The results in this text go back to PubChem BioAssay (EPA / NIEHS).

As usually defined, the AC50 is the midpoint of the concentration-response curve, whichever way the signal moves.

Inconclusive results are not listed. Calls of active or inactive are those of the source. The calls were made as follows, unless noted: active = hit-call score of the fitted dose curve at least 0.9, where 1 is the maximum; inactive = score below 0.9.

Androgen Receptor/SRC-1 Co-activator, AR (gene 367), sequence (P10275 whole entry, looked up): as the sequence (P10275 whole entry, looked up) above
Agonist Androgen Response Element (ARE), AR (gene 367), sequence (P10275 whole entry, looked up): as above

In the case of `O=C(NCNC(=O)NC1C(=O)NC(=O)N1CO)NC1C(=O)NC(=O)N1CO` (configuration not stated), the result in [1], in experiment [2], in experiment [3] and in experiment [4] was inactive.
For `CCOC(=O)NC(=S)Nc1ccccc1NC(=S)NC(=O)OCC`, the AC50 in experiment [5] was 2.84 µM (active).
Consider `CN(C)N`, for which the result in experiment [1], in experiment [2], in experiment [3] and in experiment [4] was inactive.
Regarding `C[C@]12CCC(=O)C(O)=C1CC[C@@H]1[C@@H]2CC[C@]2(C)C(=O)CC[C@@H]12`, the compound was classed as inactive in [6].
On to `Cc1ccc(C)c2ccccc12`, for which the outcome in experiment [1], in [2] and in [3] was inactive.
`CCOP(=O)(OCC)Oc1ccc([N+](=O)[O-])cc1`: the AC50 in [7] was 5.87 µM (active).
With `CC(=O)c1cc2c(cc1C)C(C)(C)C(C)CC2(C)C` (configuration not stated), the compound was classed as inactive in experiment [8] and in [9].
As to `COC(C)(C)CCC[C@H](C)C/C=C/C(C)=C/C(=O)OC(C)C`, the half-maximal activity concentration (AC50) in experiment [5] is 0.992 µM (active).
With `c1cc(OCC2CO2)ccc1Cc1ccc(OCC2CO2)cc1` (configuration not stated), the result in experiment [6] was inactive.
For `CC(C)CCCCCCCOP(=O)(Oc1ccccc1)Oc1ccccc1`, the call in [10], in [11], in experiment [12], in experiment [13], in [14] and in experiment [15] was inactive. The result in experiment [16], in experiment [17], in [18], in experiment [19] and in experiment [20] was inactive.
As for `CNC(=N[N+](=O)[O-])NCC1CCOC1` (configuration not stated), the call in experiment [10], in [11], in [12], in experiment [13], in experiment [14] and in experiment [15] was inactive. Also, the result in [16], in experiment [17], in experiment [18], in experiment [19] and in experiment [20] was inactive.
Regarding `CC(Cc1ccc(C(C)(C)C)cc1)CN1C[C@@H](C)O[C@@H](C)C1` (some centres not stated), the AC50 in [5] is 6.83 µM (active).
Regarding `COc1cc(OC)c(OC)cc1C=O`, the compound was classed as inactive in experiment [6].
On to `COc1cc(OC)nc(Oc2cccc(Oc3nc(OC)cc(OC)n3)c2C(=O)O)n1`, for which the compound was classed as inactive in experiment [1], in [2], in [3] and in experiment [4].
Turning to `CCCCCCCCCCCCCCCC[N+](C)(C)C`, in experiment [8], the AC50 was 16.3 µM (active). The outcome in [9] was inactive.
`CC(C)c1ccc(O)cc1`: the compound was called inactive in [8] and in [9].
For the compound `CCOC(=O)COc1ccc(Cl)cc1Cl`, the AC50 in [7] is 19.4 µM (active).
In the case of `Nc1cc(Cl)cc(Cl)c1`, the AC50 in [7] was 6.93 µM (active).
